Results as given in PubChem BioAssay AID1159583 (ICCB-Longwood Screening Facility, Harvard Medical School, 2016).
“And” between values parts separate entries of the source, which are not always exact repeats. Identical values can stand only once. Among all 300,000 compounds or so, about 310 (0.1%) were called active. Cut-off read from the data, not from the text of the source: active = fluorescence inhibition mostly above about 23% (no sharp cut-off); inactive = mostly below about 17%. Shown is part of a subset that was picked to be rich in actives.

Test: hypoxia reporter signal reduction in M. tuberculosis – fluorescence, absorbance growth readout, primary screen (AID 1159583)
Conditions: M. tuberculosis hypoxia-regulated fluorescent reporter, stronger effect = higher value, concentration not given here; growth inhibition: measured here: M. tuberculosis growth (absorbance)

Q: Which results are given for CCn1c(SCC(=O)NN=C(C)c2ccco2)nnc1-c1ccccc1?
A: fluorescence inhibition: -6.87% (inactive); growth inhibition: -5.95%

Q: With CCC(=NNC(C)=O)c1ccc(OC(F)F)cc1 as the compound, how does the fluorescence inhibition read?
A: 18.5% (inactive)

Q: What about the growth inhibition of the same compound?
A: -1.52%

Q: Which results are given for CCN(CC)CCOc1ccc2c(c1)C(=NNC(=O)c1ccccn1)c1cc(OCCN(CC)CC)ccc1-2?
A: fluorescence inhibition: 46.2% (active); growth inhibition: 20.2%

Q: For Nc1nonc1C(=O)NN=Cc1ccc([N+](=O)[O-])o1, which fluorescence inhibition is on record?
A: 52.4% (active)

Q: And the growth inhibition?
A: 31.3%

Q: For CC(C)(C)NS(=O)(=O)c1ccc(NC(=O)NC2CCCCC2)cc1, which fluorescence inhibition is on record?
A: 3.29% (inactive)

Q: What about the growth inhibition of the same compound?
A: 2.76%

Q: What does the source list for CC(=NNC(=O)c1cc(-c2cccnc2)nc2ccccc12)c1ccc(O)cc1O?
A: fluorescence inhibition: 2.22% (inactive); growth inhibition: 2.87%

Q: With CC(=NNC(=O)c1ccc(CSc2nncn2C)cc1)c1ccc(Cl)cc1 as the compound, how does the fluorescence inhibition read?
A: -0.114% (inactive)

Q: And the growth inhibition?
A: 4.72%

Q: With O=C(NN=Cc1ccccn1)c1cc(-c2ccccc2Cl)n[nH]1 as the compound, how does the fluorescence inhibition read?
A: 10.9% (inactive)

Q: And the growth inhibition?
A: 11.2%

Q: Which fluorescence inhibition does the source give for CC(=NNC(=O)c1ccn(C)n1)c1cccc(NC(=O)c2ccncc2)c1 here?
A: -2.04% (inactive)

Q: And the growth inhibition?
A: 6.06%

Q: What does the source list for CCOc1cccc(C=NN2C(C)CCCC2C)c1O (stereo not given)?
A: fluorescence inhibition: -2.33% (inactive); growth inhibition: -0.595%

Q: Which fluorescence inhibition does the source give for Nc1cnnc(NN=Cc2ccccc2)c1Cl here?
A: 7.6% (inactive)

Q: And the growth inhibition?
A: 4.96%

Q: For COc1ccc(C(N)=NOC(=O)c2cccc([N+](=O)[O-])c2)cc1, which fluorescence inhibition is on record?
A: 2.69% (inactive)

Q: And the growth inhibition?
A: 7.49%

Q: Which fluorescence inhibition does the source give for O=C(CC(=O)NC1CCCCC1)NN=Cc1ccccc1Cl here?
A: 2.92% (inactive)

Q: And the growth inhibition?
A: 1.5%

Q: Which results are given for CCCC(=O)O[C@]1(C(=O)CCl)C(C)CC2C3CCC4=CC(=O)C=C[C@]4(C)[C@@]3(F)C(=O)C[C@@]21C (stereo not given in full)?
A: fluorescence inhibition: -12.7% (inactive); growth inhibition: 2.62%

Q: What does the source list for CC(=NO)C(C)(C)Nc1cccc(F)c1?
A: fluorescence inhibition: -1.15% (inactive); growth inhibition: 4.49%

Q: Which results are given for CC(C)(C)OC(=O)CC1CC=CCC(CC(=O)NC(CO)Cc2ccccc2)C(=O)NC(C(C)(C)C)COC1=O (stereo not given)?
A: fluorescence inhibition: 0.171% (inactive) and 3.19% (inactive); growth inhibition: 4.91% and 7.16%

Q: For OCC1OC(O)C(O)C1O (stereo not given), which fluorescence inhibition is on record?
A: 1.54% (inactive)

Q: And the growth inhibition?
A: -8.94%

Q: With O=C(NN=Cc1c[nH]c2ccccc12)c1[nH]c2ccc(Br)cc2c1-c1ccccc1 as the compound, how does the fluorescence inhibition read?
A: 4.24% (inactive)

Q: What about the growth inhibition of the same compound?
A: -6.01%

Q: Which results are given for CCOc1ccc(-c2nnc3ccc(SC)nn23)cc1?
A: fluorescence inhibition: 4.55% (inactive); growth inhibition: 1.4%

Q: For Oc1cccc(C=NNc2ncnc3c2ncn3Cc2ccccc2)c1, which fluorescence inhibition is on record?
A: 12.7% (inactive)

Q: And the growth inhibition?
A: 4.03%

Q: Which results are given for NC(=NOC(=O)c1ccc2c(c1)OCO2)c1ccc([N+](=O)[O-])cc1?
A: fluorescence inhibition: 3.03% (inactive); growth inhibition: 4.61%

Q: Which fluorescence inhibition does the source give for Cc1cc(C)nc(N=C(N)C2=C(O)CC(C)(C)CC2=O)n1 here?
A: 8.68% (inactive)

Q: What about the growth inhibition of the same compound?
A: 10.4%

Q: Which results are given for COc1ccc(NC(=O)COC(=O)CON=C(C)c2ccc3c(c2)OCO3)cc1S(N)(=O)=O?
A: fluorescence inhibition: -7.57% (inactive); growth inhibition: -2.6%

Q: For N#CC(=Cc1ccc(O)c(O)c1)C(=O)c1ccc(O)c(O)c1, which fluorescence inhibition is on record?
A: -0.458% (inactive)

Q: What about the growth inhibition of the same compound?
A: -7.09%

Q: With CCOc1cc(C=NNC(=O)CSc2nnc(C)s2)ccc1OCc1ccccc1Cl as the compound, how does the fluorescence inhibition read?
A: -1.48% (inactive)

Q: What about the growth inhibition of the same compound?
A: -4.08%

Q: With Cc1ccc(C=NNC(=O)CCCOc2ccc(Cl)cc2Cl)cc1[N+](=O)[O-] as the compound, how does the fluorescence inhibition read?
A: 1.7% (inactive)

Q: And the growth inhibition?
A: 5.81%

Q: With C=C1CCN(C(C(=O)NCc2ccc(OC)cc2)C(C)C)S(=O)(=O)c2ccccc21 (stereo not given) as the compound, how does the fluorescence inhibition read?
A: 1.86% (inactive)

Q: What about the growth inhibition of the same compound?
A: 4.01%

Q: Which results are given for O=C(CNC(=O)c1ccc2c(c1)OCCO2)NN=Cc1ccc(Cl)cc1?
A: fluorescence inhibition: -0.656% (inactive); growth inhibition: 8.25%

Q: Which fluorescence inhibition does the source give for O=C(C1=CC(c2csc3ccccc23)CC(OCc2ccc(CO)cc2)O1)N1CCCCCCC1 (stereo not given) here?
A: 5.62% (inactive)

Q: And the growth inhibition?
A: 15.1%

Q: For CCN1C(=O)C2C(c3ccc(-c4cccc(Cl)c4)cc3)N[C@@](C)(C(=O)OC)C2C1=O (stereo not given in full), which fluorescence inhibition is on record?
A: 8.93% (inactive)

Q: And the growth inhibition?
A: 17.5%

Q: For CCN1C(=O)C(CC(=O)Nc2ccccc2)SC1=Nc1ccccn1 (stereo not given), which fluorescence inhibition is on record?
A: 0.176% (inactive)

Q: What about the growth inhibition of the same compound?
A: 4.92%

Q: For COc1cccc(C=NNc2ncnc3c2ncn3Cc2ccccc2)c1O, which fluorescence inhibition is on record?
A: 7.12% (inactive)

Q: What about the growth inhibition of the same compound?
A: 2.3%

Q: Which fluorescence inhibition does the source give for Cc1cc(C(=O)NN=Cc2ccc3ccccc3c2)n[nH]1 here?
A: 7.06% (inactive)

Q: And the growth inhibition?
A: -3.88%

Q: Which results are given for CC1CN=C(Nc2ccccc2)N1CCCC1CCCCC1 (stereo not given)?
A: fluorescence inhibition: 7.1% (inactive); growth inhibition: 4.93%

Q: With C=CCNC(=S)N=c1sccn1C as the compound, how does the fluorescence inhibition read?
A: 6.54% (inactive)

Q: What about the growth inhibition of the same compound?
A: -7.89%

Q: Which results are given for COc1cccc(CNC(=O)CN2C(=O)NC(Cc3ccccc3)(c3ccccc3)C2=O)c1 (stereo not given)?
A: fluorescence inhibition: 26.4% (active); growth inhibition: 52.7%

Q: Which fluorescence inhibition does the source give for O=C(O)CC1c2cc(C(F)(F)F)ccc2S(=O)(=O)N1C1CCCCC1 (stereo not given) here?
A: 13.2% (inactive)

Q: What about the growth inhibition of the same compound?
A: 14.6%

Q: Which fluorescence inhibition does the source give for Oc1ccccc1C=NNc1cccc2cccnc12 here?
A: 2.03% (inactive)

Q: What about the growth inhibition of the same compound?
A: 5%

Q: Which results are given for CCOC(=O)c1cc(C)sc1N=CC1C(=O)CC(C)(C)CC1=O?
A: fluorescence inhibition: 5.08% (inactive); growth inhibition: 4.24%

Q: For Cc1cc(C)cc(NC(=O)NC2CCCCCCC2)c1, which fluorescence inhibition is on record?
A: 95.8%

Q: Which fluorescence inhibition does the source give for COc1cc(C=NNC(=O)C(=O)NCc2cccnc2)cc(OC)c1OC here?
A: 11.1% (inactive)

Q: And the growth inhibition?
A: 2.3%

Q: With CC(=NNC(=S)Nc1ccccc1)c1ccc2c(c1)OCO2 as the compound, how does the fluorescence inhibition read?
A: 4.36% (inactive)

Q: What about the growth inhibition of the same compound?
A: -7.15%

Q: For O=C1CC2c3c(cccc3CN1Cc1ccc(F)cc1)CC(O)C2O (stereo not given), which fluorescence inhibition is on record?
A: 13.8% (inactive)

Q: And the growth inhibition?
A: 7.24%

Q: Which fluorescence inhibition does the source give for CCOc1ccc2c(c1)C(c1ccc(C)cc1)=NNC(c1ccc(C)cc1)=N2 here?
A: 21.9% (inactive)

Q: And the growth inhibition?
A: 10.8%

Q: With CN1C(=O)/C(=C/C=C2\SCCN2C)OC1=S as the compound, how does the fluorescence inhibition read?
A: -23.3% (inactive)

Q: What about the growth inhibition of the same compound?
A: 5.47%

Q: For CC(=O)Nc1ccc(S(=O)(=O)NN=Cc2ccc(C)o2)cc1, which fluorescence inhibition is on record?
A: 7% (inactive)

Q: And the growth inhibition?
A: -2.42%

Q: For Cc1cc(C=NNC(N)=S)c(C)n1-c1ccc(Cl)cc1, which fluorescence inhibition is on record?
A: 79.4%

Q: Which fluorescence inhibition does the source give for CC(C)c1ccc(C=NNC(=O)c2cc(-c3cccc([N+](=O)[O-])c3)n[nH]2)cc1 here?
A: 16.3% (inactive)

Q: What about the growth inhibition of the same compound?
A: 1.5%

Q: With Cc1c(C=NNC(=O)c2ccc(F)cc2)cnn1C as the compound, how does the fluorescence inhibition read?
A: 2.95% (inactive)

Q: What about the growth inhibition of the same compound?
A: 1.5%

Q: With O=C(Cc1cc(=O)[nH][nH]1)NN=Cc1ccccc1Cl as the compound, how does the fluorescence inhibition read?
A: -6.7% (inactive)

Q: And the growth inhibition?
A: 3.17%

Q: What does the source list for CC(=NNC(=O)c1cc(-c2cccc([N+](=O)[O-])c2)n[nH]1)c1ccc(F)cc1?
A: fluorescence inhibition: 14.8% (inactive); growth inhibition: -5.45%
